This excerpt belongs to a sample that is enriched for the strongest signals.
Columns and labels:
Assay in all cases: glycan array binding signal (z-score within array); higher = stronger binding
Conditions in all cases: glycan notation: IUPAC condensed, linker removed
[1] = biological target: Neu5Ac(a2-3)Gal(b1-3)GalNAc6S
Method in brief: (§1)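 Negative Z-scores can be read as non-binding. The Z-score is calculated within each array and then averaged across arrays of one protein sequence at different concentrations or buffers and across linkers. Arrays, 3228 in all, were curated from the Consortium for Functional Glycomics database and kept only where the protein sequence was available.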

[2] = biological target: Neu5Ac(a2-3)Gal(b1-4)GlcNAc6S
Method in brief: as §1

[3] = biological target: Neu5Ac(a2-3)Gal(b1-4)[Fuc(a1-3)]GlcNAc(b1-3)Gal(b1-4)GlcNAc
Method in brief: as §1

[4] = biological target: Neu5Ac(a2-3)Gal(b1-4)[Fuc(a1-3)]GlcNAc(b1-3)GalNAc
Method in brief: as §1

[5] = biological target: Neu5Ac(a2-6)Gal(b1-4)GlcNAc(b1-3)Gal(b1-4)GlcNAc(b1-3)Gal(b1-4)GlcNAc
Method in brief: as §1

[6] = biological target: Neu5Ac(a2-6)Gal(b1-4)GlcNAc(b1-3)Gal(b1-4)[Fuc(a1-3)]GlcNAc(b1-3)Gal(b1-4)[Fuc(a1-3)]GlcNAc
Method in brief: as §1

[7] = biological target: Neu5Ac(a2-6)Gal(b1-4)GlcNAc6S
Method in brief: as §1

[8] = biological target: Neu5Gc(b2-6)Gal(b1-4)GlcNAc
Method in brief: as §1

[9] = biological target: Fuc(a1-2)Gal(b1-3)GalNAc(b1-3)Gal
Method in brief: as §1

Fuc(a1-2)Gal(b1-4)Glc = biological target: Fuc(a1-2)Gal(b1-4)Glc
Method in brief: as §1

[10] = biological target: Fuc(a1-2)Gal(b1-4)GlcNAc(b1-3)Gal(b1-4)GlcNAc(b1-3)Gal(b1-4)GlcNAc
Method in brief: as §1

[11] = biological target: Fuc(a1-2)Gal(b1-4)[Fuc(a1-3)]GlcNAc(b1-3)Gal(b1-4)[Fuc(a1-3)]GlcNAc
Method in brief: as §1

[12] = biological target: Fuc(a1-2)[Gal(a1-4)]Gal(b1-4)GlcNAc
Method in brief: as §1

[13] = biological target: Fuc(a1-2)[GalNAc(a1-4)]Gal(b1-4)GlcNAc
Method in brief: as §1

[14] = biological target: Fuc(a1-3)[Gal(b1-4)]Glc6S
Method in brief: as §1

[15] = biological target: Fuc(a1-3)[Gal(b1-4)]GlcNAc(b1-2)Man(a1-6)[Gal(b1-4)GlcNAc(b1-2)Man(a1-3)]Man(b1-4)GlcNAc(b1-4)GlcNAc
Method in brief: as §1

[16] = biological target: Fuc(a1-3)[Gal(b1-4)]GlcNAc(b1-4)Gal(b1-4)[Fuc(a1-3)]GlcNAc(b1-4)Gal(b1-4)[Fuc(a1-3)]GlcNAc
Method in brief: as §1

[17] = biological target: Fuc(a1-3)[Neu5Ac(a2-3)]Gal(b1-4)GlcNAc(b1-3)GalNAc
Method in brief: as §1

[18] = biological target: Gal(b1-3)[Fuc(a1-4)]GlcNAc
Method in brief: as §1

[19] = biological target: Gal(b1-3)[Neu5Ac(b2-6)]GalNAc
Method in brief: as §1

[20] = biological target: Gal(b1-4)GalNAc(a1-3)[Fuc(a1-2)]Gal(b1-4)GlcNAc
Method in brief: as §1

Gal3S(b1-3)GalNAc = biological target: Gal3S(b1-3)GalNAc
Method in brief: as §1

Gal3S(b1-4)Glc6S = biological target: Gal3S(b1-4)Glc6S
Method in brief: as §1

Gal6S(b1-4)Glc = biological target: Gal6S(b1-4)Glc
Method in brief: as §1

Glc(b1-6)Glc = biological target: Glc(b1-6)Glc
Method in brief: as §1

[21] = biological target: GlcNAc(b1-3)Gal(b1-4)GlcNAc(b1-3)Gal(b1-4)GlcNAc
Method in brief: as §1

[22] = biological target: GlcNAc(b1-3)[GlcNAc(b1-6)]Gal(b1-4)GlcNAc
Method in brief: as §1

[23] = biological target: GlcNAc(b1-4)[GlcNAc(b1-6)]GalNAc
Method in brief: as §1

[24] = biological target: Man(a1-2)Man(a1-2)Man(a1-3)Man
Method in brief: as §1

[25] = biological target: Man(a1-3)[Man(a1-6)]Man(a1-6)[Man(a1-3)]Man
Method in brief: as §1

[26] = biological target: Neu5Ac(a2-3)Gal(b1-4)GlcNAc(b1-6)[Gal(b1-3)]GalNAc
Method in brief: as §1

Neu5Ac(a2-8)Neu5Ac = biological target: Neu5Ac(a2-8)Neu5Ac
Method in brief: as §1

[27] = biological target: Neu5Ac(a2-8)Neu5Ac(a2-3)[GalNAc(b1-4)]Gal(b1-4)Glc
Method in brief: as §1

[28] = biological target: Neu5Ac(a2-8)Neu5Ac(a2-8)Neu5Ac(a2-8)Neu5Ac(a2-3)[GalNAc(b1-4)]Gal(b1-4)Glc
Method in brief: as §1

[29] = biological target: Neu5Ac9Ac(a2-3)Gal(b1-4)GlcNAc
Method in brief: as §1

Row | Binder | glycan array binding signal (z-score) [1] | glycan array binding signal (z-score) [2] | glycan array binding signal (z-score) [3] | glycan array binding signal (z-score) [4] | glycan array binding signal (z-score) [5] | glycan array binding signal (z-score) [6] | glycan array binding signal (z-score) [7] | glycan array binding signal (z-score) [8] | glycan array binding signal (z-score) [9] | glycan array binding signal (z-score) (Fuc(a1-2)Gal(b1-4)Glc) | glycan array binding signal (z-score) [10] | glycan array binding signal (z-score) [11] | glycan array binding signal (z-score) [12] | glycan array binding signal (z-score) [13] | glycan array binding signal (z-score) [14] | glycan array binding signal (z-score) [15] | glycan array binding signal (z-score) [16] | glycan array binding signal (z-score) [17] | glycan array binding signal (z-score) [18] | glycan array binding signal (z-score) [19] | glycan array binding signal (z-score) [20] | glycan array binding signal (z-score) (Gal3S(b1-3)GalNAc) | glycan array binding signal (z-score) (Gal3S(b1-4)Glc6S) | glycan array binding signal (z-score) (Gal6S(b1-4)Glc) | glycan array binding signal (z-score) (Glc(b1-6)Glc) | glycan array binding signal (z-score) [21] | glycan array binding signal (z-score) [22] | glycan array binding signal (z-score) [23] | glycan array binding signal (z-score) [24] | glycan array binding signal (z-score) [25] | glycan array binding signal (z-score) [26] | glycan array binding signal (z-score) (Neu5Ac(a2-8)Neu5Ac) | glycan array binding signal (z-score) [27] | glycan array binding signal (z-score) [28] | glycan array binding signal (z-score) [29]
1 | Flo11 (Saccharomyces cerevisiae), P08640 (protein) MQRPFLLAYLVLSLLFNSALGFPTALVPRGSSEGTSCNSIVNGCPNLDFNWHMDQQNIMQYTLDVTSVSWVQDNTYQITIHVKGKENIDLKYLWSLKIIGVTGPKGTVQLYGYNENTYLIDNPTDFTATFEVYATQDVNSCQVWMPNFQIQFEYLQGSAAQYASSWQWGTTSFDLSTGCNNYDNQGHSQTDFPGFYWNIDCDNNCGGTKSSTTTSSTSESSTTTSSTSESSTTTSSTSESSTTTSSTSESSTSSSTTAPATPTTTSCTKEKPTPPTTTSCTKEKPTPPHHDTTPCTKKKTTTSKTCTKKTTTPVPTPSSSTTESSSAPVPTPSSSTTESSSAPVTSSTTESSSAPVPTPSSSTTESSSAPVTSSTTESSSAPVTSSTTESSSAPVPTPSSSTTESSSAPVTSSTTESSSAPVTSSTTESSSAPVTSSTTESSSAPVTSSTTESSSAPVPTPSSSTTESSSAPVTSSTTESSSAPVPTPSSSTTESSSAPVTSSTTESSSAPVPTPSSSTTESSSAPAPTPSSSTTESSSAPVTSSTTESSSAPVPTPSSSTTESSSTPVTSSTTESSSAPVPTPSSSTTESSSAPVPTPSSSTTESSSAPAPTPSSSTTESSSAPVTSSTTESSSAPVPTPSSSTTESSSAPVPTPSSSTTESSSAPVPTPSSSTTESSSAPVTSSTTESSSAPVTSSTTESSSAPVPTPSSSTTESSSAPVPTPSSSTTESSSAPVPTPSSSTTESSSAPVTSSTTESSSAPVPTPSSSTTESSSAPVPTPSSSTTESSSAPVPTPSSSTTESSVAPVPTPSSSSNITSSAPSSTPFSSSTESSSVPVPTPSSSTTESSSAPVSSSTTESSVAPVPTPSSSSNITSSAPSSIPFSSTTESFSTGTTVTPSSSKYPGSQTETSVSSTTETTIVPTKTTTSVTTPSTTTITTTVCSTGTNSAGETTSGCSPKTVTTTVPTTTTTSVTTSSTTTITTTVCSTGTNSAGETTSGCSPKTITTTVPCSTSPSETASESTTTSPTTPVTTVVSTTVVTTEYSTSTKPGGEITTTFVTKNIPTTYLTTIAPTPSVTTVTNFTPTTITTTVCSTGTNSAGETTSGCSPKTVTTTVPCSTGTGEYTTEATTLVTTAVTTTVVTTESSTGTNSAGKTTTGYTTKSVPTTYVTTLAPSAPVTPATNAVPTTITTTECSAATNAAGETTSVCSAKTIVSSASAGENTAPSATTPVTTAIPTTVITTESSVGTNSAGETTTGYTTKSIPTTYITTLIPGSNGAKNYETVATATNPISIKTTSQLATTASASSVAPVVTSPSLTGPLQSASGSAVATYSVPSISSTYQGAANIKVLGNFMWLLLALPVVF | -0.833 | 0.179 | 2.91 | 3.06 | -0.252 | 0.359 | -0.192 | 0.414 | – | – | – | – | – | – | – | – | – | – | – | – | – | – | – | – | – | – | – | – | – | – | – | – | – | – | –
2 | Flo5 (Saccharomyces cerevisiae), P38894 (protein) MGSSHHHHHHSSGLVPRGSHMSGATEACLPAGQRKSGMNINFYQYSLKDSSTYSNAAYMAYGYASKTKLGSVGGQTDISIDYNIPCVSSSGTFPCPQEDSYGNWGCKGMGACSNSQGIAYWSTDLFGFYTTPTNVTLEMTGYFLPPQTGSYTFSFATVDDSAILSVGGSIAFECCAQEQPPITSTNFTINGIKPWDGSLPDNITGTVYMYAGYYYPLKVVYSNAVSWGTLPISVELPDGTTVSDNFEGYVYSFDDDLSQSNCTIPDPSIH | – | – | – | – | – | – | – | – | 1.59 | 1.59 | -0.14 | -0.205 | -0.23 | 3.78 | -0.024 | -0.206 | -0.162 | -0.232 | -0.153 | -0.121 | -0.189 | -0.17 | 8.31 | -0.082 | -0.203 | -0.027 | -0.156 | -0.139 | 6.07 | 3.11 | -0.196 | -0.148 | -0.104 | -0.149 | -0.126
